# From ChEMBL document CHEMBL1157539, “Thousands of chemical starting points for antimalarial lead identification” (Nature, 2010)
# Columns and labels:
# Assay type in all cases: functional
# [1] = test system: Plasmodium falciparum; test: GSK_TCMDC: Inhibition of Plasmodium falciparum 3D7 in whole red blood cells, using parasite LDH activity as an index of growth. Test compounds present at 2uM
# [2] = test system: Plasmodium falciparum; test: GSK_TCMDC: Inhibition of Plasmodium falciparum Dd2 in whole red blood cells, using parasite LDH activity as an index of growth. Test compounds present at 2uM
# [3] = test system: HepG2; test: GSK_TCMDC: Percent inhibition of human HepG2 cell line. Test compounds present at 10uM.
compound,measurement,setting,value
Cl.OC(c1cc(C(F)(F)F)nc2c(F)cccc12)C1CCCCN1 (stereo not given),Inhibition,[1],98%
same,Inhibition,[2],74%
same,Inhibition,[3],0%
CCCCOP(=O)(OCCCC)C(=Cc1ccc(O)c2ccccc12)P(=O)(OCCCC)OCCCC,Inhibition,[1],84%
same,Inhibition,[2],64%
same,Inhibition,[3],1%
C[C@H](Nc1c(Nc2ccc3[nH]ccc3c2)c(=O)c1=O)C1CCCCC1,Inhibition,[1],96%
same,Inhibition,[2],11%
same,Inhibition,[3],7%
C[C@H](N[C@H]1CCCc2c1[nH]c1ccc(Br)cc21)c1ccccc1.Cl,Inhibition,[1],96%
same,Inhibition,[2],95%
same,Inhibition,[3],58%
Nc1nccc2ccc(-c3ccc(NC(=O)Nc4cc(C(F)(F)F)ccc4F)cc3)cc12.O=C(O)C(F)(F)F,Inhibition,[1],100%
same,Inhibition,[2],100%
same,Inhibition,[3],99%
COc1cc(NC(=O)/C=C/c2ccccc2OC(F)(F)F)cc(OCCN2CCN(CCN3CCOCC3)CC2)c1.O=C(O)C(=O)O,Inhibition,[1],98%
same,Inhibition,[2],25%
same,Inhibition,[3],20%
COc1ccc(CNc2nc(NCCc3ccccc3)c3cc(OC)c(OC)cc3n2)cc1OC,Inhibition,[1],100%
same,Inhibition,[2],100%
same,Inhibition,[3],48%
CCCCN(CCCC)/C(=N/C(=N)Nc1ccc(Cl)cc1)NCCCCCCN/C(=N\C(=N)Nc1ccc(Cl)cc1)N(CCCC)CCCC,Inhibition,[1],81%
same,Inhibition,[2],72%
same,Inhibition,[3],0%
O=C(/C=C/c1ccc(Cl)c(Cl)c1)NCCCCCCN1CCN(C(=O)Nc2ccc(Cl)c(Cl)c2)CC1,Inhibition,[1],88%
same,Inhibition,[2],0%
same,Inhibition,[3],23%
CC(Cc1ccc(CN(CC(N)=O)Cc2ccc(CC(C)NCCc3cccc(Cl)c3)cc2)cc1)NCCc1cccc(Cl)c1.O=C(O)C(F)(F)F (stereo not given),Inhibition,[1],95%
same,Inhibition,[2],68%
same,Inhibition,[3],26%
